We go through 39 molecules from PubChem BioAssay (NCATS).

Inconclusive results are not listed. Where a call stands in place of a potency, no number is given. Activity calls are given as the source filed them. Unless noted, calls come from the whole dose curve; as a rule, active = well fitted cell-killing curve with a large enough effect; inconclusive = small, poorly fitted or top-dose-only effect; inactive = flat fitted curve, though single readings scatter.

Sequence of Estrogen receptor (Homo sapiens) (P03372 whole entry, looked up): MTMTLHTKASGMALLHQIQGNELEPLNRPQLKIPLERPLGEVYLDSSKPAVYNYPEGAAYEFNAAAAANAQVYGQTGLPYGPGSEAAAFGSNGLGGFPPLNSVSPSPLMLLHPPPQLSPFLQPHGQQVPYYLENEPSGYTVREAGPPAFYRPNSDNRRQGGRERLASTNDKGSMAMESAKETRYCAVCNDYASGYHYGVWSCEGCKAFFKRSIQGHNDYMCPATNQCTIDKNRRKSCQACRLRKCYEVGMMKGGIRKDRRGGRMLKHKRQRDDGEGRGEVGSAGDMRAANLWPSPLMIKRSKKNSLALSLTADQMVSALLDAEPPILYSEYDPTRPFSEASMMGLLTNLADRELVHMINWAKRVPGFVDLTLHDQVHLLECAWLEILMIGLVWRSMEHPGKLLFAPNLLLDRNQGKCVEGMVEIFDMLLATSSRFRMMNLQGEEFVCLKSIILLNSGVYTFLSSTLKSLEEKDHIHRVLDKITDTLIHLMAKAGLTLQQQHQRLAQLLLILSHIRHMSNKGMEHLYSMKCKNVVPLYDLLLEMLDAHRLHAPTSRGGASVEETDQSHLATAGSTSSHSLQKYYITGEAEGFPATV

Test system in the first test: not listed separately
Nature of the test: Cell Viability - LYMP1-002 - Assay at 24 hr (AID 993). To be noted: LYMP1-002 lymphoblastoid cells viability; series mostly up to 92.2 µM. The gist of the method: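 qHTS cytotoxicity at 24 h: CellTiter-Glo ATP luminescence in lymphoblastoid line LYMP1-002 incubated with compound at 37 °C. Concentration-response modeled with the Hill equation for AC50; tetraoctylammonium bromide served as positive control.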
As for `Oc1cccc(Cl)c1Cl`, the Potency result is “inactive”.

For `CCC/C=N/O`, the Potency result was “inactive”.

Take `Nc1cccc2ccccc12`: the Potency result is “inactive”.

As to `Cc1cnc[nH]1`, the Potency entry is “inactive”.

In the case of `CN(C)N=O`, the Potency entry was “inactive”.

For the molecule `C=C(Cl)CCl`, the Potency entry was “inactive”.

Turning to `ClCCOCOCCCl`, the Potency entry is “inactive”.

For the molecule `CC12CC1(C)C(=O)N(c1cc(Cl)cc(Cl)c1)C2=O` (stereo unspecified), the Potency result is “inactive”.

`CC(C)(Cl)[N+](=O)[O-]`: the Potency entry was “inactive”.

On to `Cl/C=C/Cl`, for which the Potency result is “inactive”.

Regarding `CCCCOCC1CO1` (stereo unspecified), the Potency entry is “inactive”.

For the molecule `O=C(O)c1cccc(Cl)c1`, the Potency result was “inactive”.

Consider `C1CC2OC2CC1C1CO1` (stereo unspecified), for which the Potency result was “inactive”.

Take `Brc1cccc(-c2ccccc2)c1`: the Potency result was “inactive”.

As to `Oc1c(Cl)cccc1Cl`, the Potency result was “inactive”.

On to `ClCCOCCCl`, for which the Potency result was “inactive”.

As for `CCNCC`, the Potency entry was “inactive”.

As for `CC(C)C#N`, the Potency entry is “inactive”.

With `Cl/C=C\Cl`, the Potency entry was “inactive”.

Regarding `c1ccc2c(c1)CCNC2`, the Potency result was “inactive”.

As for `CCBr`, the Potency result was “inactive”.

On to `N#CCCC#N`, for which the Potency result was “inactive”.

Turning to `Cc1ccccc1[N+](=O)[O-]`, the Potency entry was “inactive”.

Regarding `C=CC(=O)OCCN(C)C`, the Potency result is “inactive”.

Take `N#CCCCCC#N`: the Potency result is “inactive”.

`CN=C=O`: the Potency entry is “inactive”.

For `c1ccc(C2CO2)cc1` (stereo unspecified), the Potency entry is “inactive”.

For `CCCCCC[N+](=O)[O-]`, the Potency result was “inactive”.

`OCC(Cl)CCl` (stereo unspecified): the Potency result is “inactive”.

In the case of `COc1ccc(C=O)cc1`, the Potency entry was “inactive”.

Regarding `Nc1ccc(Cl)c(Cl)c1`, the Potency result is “inactive”.

`CC(=O)[O-].CC(=O)[O-].CC(=O)[O-].[Cr+3]`: the Potency result was “inactive”.

In the case of `CC(=O)CCC(C)=O`, the Potency entry is “inactive”.

In the case of `CC(C#N)CCC#N` (stereo unspecified), the Potency entry was “inactive”.

Test system in another test: not listed separately
Briefly: Cell Viability - LYMP1-002 - Assay at 40 hr (AID 994). Note: nearly all actives have a fitted effect of over 60% in size. The following applies: LYMP1-002 lymphoblastoid cell viability; series mostly up to 92.2 µM. The gist of the method: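 Cytotoxicity was read as loss of cellular ATP (CellTiter-Glo luminescence) after 40 hr compound exposure at 37 C of 2500 LYMP1-002 lymphoblastoid cells per well. Concentration-response data were fitted with the standard Hill equation to give AC50.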
With `Oc1cccc(Cl)c1Cl`, the Potency result is “inactive”.

In the case of `CCC/C=N/O`, the Potency result is “inactive”.

For `Nc1cccc2ccccc12`, the Potency result was “inactive”.

In the case of `CN(C)N=O`, the Potency entry was “inactive”.

Take `COc1c(C(C)(C)C)cc([N+](=O)[O-])c(C)c1[N+](=O)[O-]`: the Potency entry is “inactive”.

With `C=C(Cl)CCl`, the Potency result was “inactive”.

On to `ClCCOCOCCCl`, for which the Potency result is “inactive”.

For the molecule `CC12CC1(C)C(=O)N(c1cc(Cl)cc(Cl)c1)C2=O` (stereo unspecified), the Potency entry was “inactive”.

Turning to `CC(C)(Cl)[N+](=O)[O-]`, the Potency entry was “inactive”.

As to `Cl/C=C/Cl`, the Potency entry was “inactive”.

Regarding `CCCCOCC1CO1` (stereo unspecified), the Potency entry is “inactive”.

For `O=C(O)c1cccc(Cl)c1`, the Potency result is “inactive”.

On to `C1CC2OC2CC1C1CO1` (stereo unspecified), for which the Potency result is “inactive”.

Take `Brc1cccc(-c2ccccc2)c1`: the Potency entry was “inactive”.

Regarding `Oc1c(Cl)cccc1Cl`, the Potency entry is “inactive”.

For `ClCCOCCCl`, the Potency result is “inactive”.

`CCNCC`: the Potency result is “inactive”.

Consider `CC(C)C#N`, for which the Potency result was “inactive”.

For the molecule `Cl/C=C\Cl`, the Potency entry is “inactive”.

Turning to `c1ccc2c(c1)CCNC2`, the Potency result was “inactive”.

For `CCBr`, the Potency result was “inactive”.

With `O=[N+]([O-])c1ccc(Cl)c(Cl)c1Cl`, the Potency entry was “inactive”.

In the case of `N#CCCC#N`, the Potency result was “inactive”.

Turning to `Cc1ccccc1[N+](=O)[O-]`, the Potency entry is “inactive”.

`OCCBr`: the Potency entry was “inactive”.

As to `C=CC(=O)OCCN(C)C`, the Potency result is “inactive”.

Take `CC(C)(C)C(O)(CCc1ccc(Cl)cc1)Cn1cncn1` (stereo unspecified): the Potency result was “inactive”.

Turning to `N#CCCCCC#N`, the Potency entry was “inactive”.

`CN=C=O`: the Potency result was “inactive”.

With `c1ccc(C2CO2)cc1` (stereo unspecified), the Potency entry was “inactive”.

Turning to `CCCCCC[N+](=O)[O-]`, the Potency result is “inactive”.

In the case of `OCC(Cl)CCl` (stereo unspecified), the Potency result is “inactive”.

As for `COc1ccc(C=O)cc1`, the Potency result is “inactive”.

As for `Nc1ccc(Cl)c(Cl)c1`, the Potency entry is “inactive”.

Consider `CC(=O)[O-].CC(=O)[O-].CC(=O)[O-].[Cr+3]`, for which the Potency entry was “inactive”.

For `CC(=O)CCC(C)=O`, the Potency entry was “inactive”.

Take `C=CC(=O)OCC(CC)CCCC` (stereo unspecified): the Potency result was “inactive”.

Consider `CC(C#N)CCC#N` (stereo unspecified), for which the Potency entry is “inactive”.

Test system in the next test: not listed separately
Nature of the test: qHTS Assay for Identification of Small Molecule Inducers of Hypoxia Response (AID 2120; active = well fitted curve in the direction sought with a large enough effect in the signal ratio, with a control signal flat, not every such curve was filed as active; the % refers to the signal ratio). The following applies: hypoxia response reporter cells, beta-lactamase ratio readout; series mostly up to 104 µM. Put shortly: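 Reporter induction read as the CCF4 blue/green (460nm/530nm) emission ratio after 2.5 h dye loading at room temperature. ME-180 HRE-beta-lactamase cells received titrated compounds for 17 h at 37 degrees Celsius; AC50 values derived.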
Background: In qHTS, concentration-response curves come from the screen itself.
In the case of `Oc1cccc(Cl)c1Cl`, the Potency entry was “inactive”.

In the case of `CCC/C=N/O`, the Potency result was “inactive”.

As to `Nc1cccc2ccccc12`, the Potency result is “inactive”.

For `Cc1cnc[nH]1`, the Potency result was “inactive”.

`CN(C)N=O`: the Potency result is “inactive”.

Regarding `COc1c(C(C)(C)C)cc([N+](=O)[O-])c(C)c1[N+](=O)[O-]`, the Potency result is “inactive”.

For the molecule `C=C(Cl)CCl`, the Potency result was “inactive”.

`ClCCOCOCCCl`: the Potency result is “inactive”.

For `CC12CC1(C)C(=O)N(c1cc(Cl)cc(Cl)c1)C2=O` (stereo unspecified), the Potency entry is “inactive”.

As for `CC(C)(Cl)[N+](=O)[O-]`, the Potency entry was “inactive”.

Take `Cl/C=C/Cl`: the Potency entry is “inactive”.

For the molecule `CCCCOCC1CO1` (stereo unspecified), the Potency result is “inactive”.

With `O=C(O)c1cccc(Cl)c1`, the Potency result is “inactive”.

Turning to `C1CC2OC2CC1C1CO1` (stereo unspecified), the Potency entry was “inactive”.

Turning to `Brc1cccc(-c2ccccc2)c1`, the Potency entry was “inactive”.

For the molecule `Oc1c(Cl)cccc1Cl`, the Potency result is “inactive”.

Take `ClCCOCCCl`: the Potency result was “inactive”.

With `CCNCC`, the Potency result was “inactive”.

With `CC(C)C#N`, the Potency result is “inactive”.

`Cl/C=C\Cl`: the Potency entry was “inactive”.

Take `c1ccc2c(c1)CCNC2`: the Potency entry is “inactive”.

On to `CCBr`, for which the Potency entry was “inactive”.

As for `O=[N+]([O-])c1ccc(Cl)c(Cl)c1Cl`, the Potency result is “inactive”.

Turning to `N#CCCC#N`, the Potency result was “inactive”.

On to `Cc1ccccc1[N+](=O)[O-]`, for which the Potency entry was “inactive”.

Consider `OCCBr`, for which the Potency result was “inactive”.

Consider `C=CC(=O)OCCN(C)C`, for which the Potency result was “inactive”.

With `CC(C)(C)C(O)(CCc1ccc(Cl)cc1)Cn1cncn1` (stereo unspecified), the Potency result is “inactive”.

With `N#CCCCCC#N`, the Potency entry was “inactive”.

Consider `CN=C=O`, for which the Potency result was “inactive”.

As to `c1ccc(C2CO2)cc1` (stereo unspecified), the Potency result is “inactive”.

On to `CCCCCC[N+](=O)[O-]`, for which the Potency entry was “inactive”.

`OCC(Cl)CCl` (stereo unspecified): the Potency result is “inactive”.

Consider `COc1ccc(C=O)cc1`, for which the Potency entry was “inactive”.

Turning to `Nc1ccc(Cl)c(Cl)c1`, the Potency entry was “inactive”.

With `CC(=O)[O-].CC(=O)[O-].CC(=O)[O-].[Cr+3]`, the Potency entry was “inactive”.

In the case of `CC(=O)CCC(C)=O`, the Potency entry is “inactive”.

Take `C=CC(=O)OCC(CC)CCCC` (stereo unspecified): the Potency result is “inactive”.

`CC(C#N)CCC#N` (stereo unspecified): the Potency result is “inactive”.

The target of a further test is Estrogen receptor (Homo sapiens) (UniProt P03372). Nature of the test: qHTS assay for small molecule antagonists of estrogen receptor alpha signaling (AID 588513; active = well fitted curve in the direction sought with a large enough effect in the signal ratio, with a control signal flat, not every such curve was filed as active; the % refers to the signal ratio). The following applies: ER-alpha-UAS-bla HEK293, beta-lactamase ratio, antagonist mode; series mostly up to 76.9 µM. The gist of the method:
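ER-alpha-UAS-bla GripTite HEK 293 cells in medium with 2% charcoal/dextran-treated FBS were preincubated 4 h at 37 C, dosed with compound (1:2 titration), stimulated with 0.5nM 17-beta-estradiol for 18 h, then read by CCF4 beta-lactamase fluorescence.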
Consider `Oc1cccc(Cl)c1Cl`, for which the Potency entry was “inactive”.

Turning to `CCC/C=N/O`, the Potency result is “inactive”.

For `Nc1cccc2ccccc12`, the Potency result is “inactive”.

`COc1c(C(C)(C)C)cc([N+](=O)[O-])c(C)c1[N+](=O)[O-]`: the Potency result was “inactive”.

Regarding `C=C(Cl)CCl`, the Potency entry was “inactive”.

For the molecule `Cl/C=C/Cl`, the Potency entry was “inactive”.

For the molecule `CCCCOCC1CO1` (stereo unspecified), the Potency result was “inactive”.

As for `O=C(O)c1cccc(Cl)c1`, the Potency entry is “inactive”.

Consider `Brc1cccc(-c2ccccc2)c1`, for which the Potency result is “inactive”.

Turning to `Oc1c(Cl)cccc1Cl`, the Potency result is “inactive”.

On to `Cl/C=C\Cl`, for which the Potency result is “inactive”.

With `CCBr`, the Potency result is “inactive”.

Consider `O=[N+]([O-])c1ccc(Cl)c(Cl)c1Cl`, for which the Potency result is “inactive”.

In the case of `N#CCCC#N`, the Potency entry was “inactive”.

In the case of `Cc1ccccc1[N+](=O)[O-]`, the Potency entry is “inactive”.

For `OCCBr`, the Potency result is “inactive”.

Turning to `OCC(Cl)CCl` (stereo unspecified), the Potency entry was “inactive”.

`COc1ccc(C=O)cc1`: the Potency result was “inactive”.

`CC(=O)CCC(C)=O`: the Potency entry is “inactive”.

Consider `CC(C#N)CCC#N` (stereo unspecified), for which the Potency entry is “inactive”.
